We go through seven sequences from paper PMC7862700, “An all-to-all approach to the identification of sequence-specific readers for epigenetic DNA modifications on cytosine”.

Common to all, as to test: DAPPL (digital affinity profiling via proximity ligation, sequencing); 10 mM Tris-HCl pH 7.5, 50 mM NaCl, 1 mM DTT, 4% glycerol, room temperature, 30 min; GST-TFs on glutathione beads, 16-mer random dsDNA library, 0.1% formaldehyde crosslink after washing; high values mean tight binding
The target in one experiment is T1, FEV (Homo sapiens, UniProt Q99581 1-238).
T1 sequence: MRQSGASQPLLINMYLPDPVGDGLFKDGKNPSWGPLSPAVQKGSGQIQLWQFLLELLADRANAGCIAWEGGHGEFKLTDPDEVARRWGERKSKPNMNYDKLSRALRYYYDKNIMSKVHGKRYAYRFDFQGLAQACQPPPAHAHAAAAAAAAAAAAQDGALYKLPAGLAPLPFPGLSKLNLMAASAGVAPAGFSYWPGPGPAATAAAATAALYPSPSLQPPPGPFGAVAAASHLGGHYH
As to conditions: protein: recombinant; tags: N-terminal GST; dsDNA, one strand shown. The method in brief: (§1)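 Human transcription factors fused to GST were expressed in yeast, captured on glutathione beads, given DNA barcodes and pooled with a GST-only negative control. Pools were incubated with 200 nmole of a 16-mer random double-stranded DNA library in Tris/NaCl/DTT/glycerol buffer at room temperature for 30 min. They were then washed, crosslinked with 0.1% formaldehyde, proximity-ligated (BsaI/T4 ligase, 1 h, 37 °C), PCR-amplified and sequenced on an Illumina NextSeq500. Binding signal is each 6-mer's read frequency for a factor divided by its frequency for the GST control.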

For the next experiment, the target named is ETV5 (Homo sapiens, UniProt P41161 1-510). Particulars: protein: recombinant; tags: N-terminal GST; dsDNA, one strand shown. The method in brief: as §1
Chain of ETV5 (P41161 whole entry): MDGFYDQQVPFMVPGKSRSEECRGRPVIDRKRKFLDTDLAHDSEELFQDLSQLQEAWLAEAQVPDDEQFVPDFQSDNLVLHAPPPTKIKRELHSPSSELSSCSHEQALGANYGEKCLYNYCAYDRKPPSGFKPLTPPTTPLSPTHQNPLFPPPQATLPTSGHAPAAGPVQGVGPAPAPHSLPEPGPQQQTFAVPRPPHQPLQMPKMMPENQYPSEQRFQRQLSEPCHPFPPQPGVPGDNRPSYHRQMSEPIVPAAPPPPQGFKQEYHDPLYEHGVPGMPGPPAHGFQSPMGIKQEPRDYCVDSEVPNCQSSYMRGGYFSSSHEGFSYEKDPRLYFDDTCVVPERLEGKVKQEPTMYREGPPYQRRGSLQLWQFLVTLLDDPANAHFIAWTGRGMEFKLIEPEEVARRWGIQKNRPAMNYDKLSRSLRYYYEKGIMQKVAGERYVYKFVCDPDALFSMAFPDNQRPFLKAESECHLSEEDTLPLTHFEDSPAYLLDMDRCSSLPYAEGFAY
In another experiment the target is HSF1 (Homo sapiens, UniProt Q00613 1-529). Particulars: protein: recombinant; tags: N-terminal GST; chain copies: 3; dsDNA, one strand shown. The method in brief:
as §1

The next experiment concerns the target T2, SPIC (Homo sapiens, UniProt Q8N5J4 1-248).
T2 sequence: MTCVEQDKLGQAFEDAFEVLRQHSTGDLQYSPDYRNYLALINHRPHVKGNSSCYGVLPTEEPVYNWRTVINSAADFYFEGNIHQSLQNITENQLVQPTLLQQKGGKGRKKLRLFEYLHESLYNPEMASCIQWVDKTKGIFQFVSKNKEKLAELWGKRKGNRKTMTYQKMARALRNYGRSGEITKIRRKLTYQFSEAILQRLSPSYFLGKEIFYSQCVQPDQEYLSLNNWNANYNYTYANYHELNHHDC
Particulars: protein: recombinant; tags: N-terminal GST; dsDNA, one strand shown. The method in brief:
as §1

Another experiment concerns the target ELF4 (Homo sapiens, UniProt Q99607 1-663). Particulars: protein: recombinant; tags: N-terminal GST; dsDNA, one strand shown. The method in brief:
as §1

The next experiment deals with T3, ELK4 (Homo sapiens, UniProt P28324-2 1-405).
T3 sequence: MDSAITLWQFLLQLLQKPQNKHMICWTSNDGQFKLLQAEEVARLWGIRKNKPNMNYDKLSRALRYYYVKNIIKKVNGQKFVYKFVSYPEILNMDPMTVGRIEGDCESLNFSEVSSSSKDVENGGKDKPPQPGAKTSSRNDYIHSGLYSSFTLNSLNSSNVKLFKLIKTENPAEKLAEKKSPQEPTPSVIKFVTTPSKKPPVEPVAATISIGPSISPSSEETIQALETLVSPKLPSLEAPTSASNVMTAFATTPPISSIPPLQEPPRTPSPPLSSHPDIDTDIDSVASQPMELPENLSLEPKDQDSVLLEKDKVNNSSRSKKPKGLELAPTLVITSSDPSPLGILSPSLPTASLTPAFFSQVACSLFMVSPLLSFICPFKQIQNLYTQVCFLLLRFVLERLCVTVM
Particulars: protein: recombinant; tags: N-terminal GST; dsDNA, one strand shown. The method in brief:
as §1

The target of a further experiment is T4, ETV2 (Homo sapiens, UniProt O00321 1-342).
T4 sequence: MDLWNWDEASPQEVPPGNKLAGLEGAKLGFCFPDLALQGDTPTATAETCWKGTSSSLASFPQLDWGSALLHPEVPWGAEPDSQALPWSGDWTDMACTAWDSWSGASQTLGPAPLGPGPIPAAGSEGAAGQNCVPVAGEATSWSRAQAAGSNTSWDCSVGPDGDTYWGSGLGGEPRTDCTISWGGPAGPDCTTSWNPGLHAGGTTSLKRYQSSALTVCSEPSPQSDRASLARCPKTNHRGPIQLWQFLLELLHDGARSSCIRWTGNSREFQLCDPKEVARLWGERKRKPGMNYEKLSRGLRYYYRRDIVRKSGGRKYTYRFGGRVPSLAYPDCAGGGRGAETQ
As to conditions: protein: recombinant; tags: N-terminal GST; dsDNA, one strand shown. The method in brief:
as §1

In a further experiment the target is T5, ELF3 (Homo sapiens, UniProt P78545 1-371).
T5 sequence: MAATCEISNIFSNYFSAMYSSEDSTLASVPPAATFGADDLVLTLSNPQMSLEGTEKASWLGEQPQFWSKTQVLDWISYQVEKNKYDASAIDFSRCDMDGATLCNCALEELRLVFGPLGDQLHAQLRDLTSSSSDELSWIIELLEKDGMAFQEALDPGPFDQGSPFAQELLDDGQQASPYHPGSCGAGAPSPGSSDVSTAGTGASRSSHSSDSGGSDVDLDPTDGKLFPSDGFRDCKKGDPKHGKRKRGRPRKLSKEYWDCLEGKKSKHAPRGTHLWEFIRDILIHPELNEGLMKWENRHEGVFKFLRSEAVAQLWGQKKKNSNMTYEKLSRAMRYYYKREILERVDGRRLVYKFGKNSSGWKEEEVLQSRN
As to conditions: protein: recombinant; tags: N-terminal GST; dsDNA, one strand shown. The method in brief:
as §1

In the next experiment the target is CRX (Homo sapiens, UniProt O43186 1-299). Particulars: protein: recombinant; tags: N-terminal GST; dsDNA, one strand shown. The method in brief:
as §1

The target of another experiment is ETV1 (Homo sapiens, UniProt P50549 1-477). As to conditions: protein: recombinant; tags: N-terminal GST; dsDNA, one strand shown. The method in brief:
as §1

Chain of ELF4 (Q99607 whole entry): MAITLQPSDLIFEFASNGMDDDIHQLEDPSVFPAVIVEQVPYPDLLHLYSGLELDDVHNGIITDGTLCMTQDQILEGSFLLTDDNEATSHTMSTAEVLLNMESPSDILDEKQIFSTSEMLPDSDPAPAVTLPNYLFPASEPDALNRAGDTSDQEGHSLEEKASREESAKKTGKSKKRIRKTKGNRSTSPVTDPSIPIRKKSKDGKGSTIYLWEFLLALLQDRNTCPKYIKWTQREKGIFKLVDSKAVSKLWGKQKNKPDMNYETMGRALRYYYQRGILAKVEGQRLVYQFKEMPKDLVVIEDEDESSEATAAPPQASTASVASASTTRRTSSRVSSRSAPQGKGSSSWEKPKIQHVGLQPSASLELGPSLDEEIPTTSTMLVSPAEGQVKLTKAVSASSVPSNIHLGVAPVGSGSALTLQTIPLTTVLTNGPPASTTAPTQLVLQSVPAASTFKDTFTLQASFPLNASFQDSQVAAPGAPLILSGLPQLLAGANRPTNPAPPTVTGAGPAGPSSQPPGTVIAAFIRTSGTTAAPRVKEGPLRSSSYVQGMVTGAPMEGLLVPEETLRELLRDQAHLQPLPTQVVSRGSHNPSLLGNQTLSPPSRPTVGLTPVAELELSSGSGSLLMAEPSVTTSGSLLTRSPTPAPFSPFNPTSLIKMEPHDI
Chain of CRX (O43186 whole entry): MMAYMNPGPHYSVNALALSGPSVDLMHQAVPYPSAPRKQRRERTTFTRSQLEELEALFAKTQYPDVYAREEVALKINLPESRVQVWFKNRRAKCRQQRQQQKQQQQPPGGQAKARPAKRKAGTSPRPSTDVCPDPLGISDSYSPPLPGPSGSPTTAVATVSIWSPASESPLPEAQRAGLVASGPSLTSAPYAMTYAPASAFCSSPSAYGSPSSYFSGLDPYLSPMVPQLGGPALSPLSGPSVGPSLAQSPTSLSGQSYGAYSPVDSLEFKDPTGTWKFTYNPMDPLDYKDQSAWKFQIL
Chain of HSF1 (Q00613 whole entry): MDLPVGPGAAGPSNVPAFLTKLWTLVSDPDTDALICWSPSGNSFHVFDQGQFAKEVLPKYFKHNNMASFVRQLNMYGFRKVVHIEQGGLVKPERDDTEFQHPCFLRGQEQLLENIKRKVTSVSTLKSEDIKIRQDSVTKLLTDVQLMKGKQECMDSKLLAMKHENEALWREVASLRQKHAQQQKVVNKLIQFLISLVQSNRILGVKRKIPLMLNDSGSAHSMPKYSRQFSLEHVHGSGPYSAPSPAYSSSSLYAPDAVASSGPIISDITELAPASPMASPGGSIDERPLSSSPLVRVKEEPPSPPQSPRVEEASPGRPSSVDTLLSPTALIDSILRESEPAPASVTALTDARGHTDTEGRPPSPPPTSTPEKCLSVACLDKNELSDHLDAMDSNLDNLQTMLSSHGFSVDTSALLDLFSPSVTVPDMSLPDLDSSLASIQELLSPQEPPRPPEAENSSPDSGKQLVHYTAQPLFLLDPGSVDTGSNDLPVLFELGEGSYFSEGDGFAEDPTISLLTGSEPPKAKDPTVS
Chain of ETV1 (P50549 whole entry): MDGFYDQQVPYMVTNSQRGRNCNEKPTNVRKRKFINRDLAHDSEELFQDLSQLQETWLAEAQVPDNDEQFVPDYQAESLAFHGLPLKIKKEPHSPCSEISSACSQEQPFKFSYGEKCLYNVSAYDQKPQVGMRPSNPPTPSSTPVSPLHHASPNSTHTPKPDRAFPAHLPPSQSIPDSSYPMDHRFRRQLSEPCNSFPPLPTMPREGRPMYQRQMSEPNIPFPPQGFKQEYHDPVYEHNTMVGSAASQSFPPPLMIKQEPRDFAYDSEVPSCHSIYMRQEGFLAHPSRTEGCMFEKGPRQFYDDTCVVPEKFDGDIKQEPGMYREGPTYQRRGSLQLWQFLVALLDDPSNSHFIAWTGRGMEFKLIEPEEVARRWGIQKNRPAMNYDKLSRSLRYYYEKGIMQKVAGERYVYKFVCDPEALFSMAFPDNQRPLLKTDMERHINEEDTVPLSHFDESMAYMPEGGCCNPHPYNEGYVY

With TGTTTA, the binding signal with FEV was 1.12 fold enrichment (6-mer frequency, TF over GST control); in the experiment with ETV5, 1.19 fold enrichment (6-mer frequency, TF over GST control); in the experiment with HSF1, 1.12 fold enrichment (6-mer frequency, TF over GST control); in the experiment with SPIC it was 1.05 fold enrichment (6-mer frequency, TF over GST control); with ELF4 it was 1.11 fold enrichment (6-mer frequency, TF over GST control); in the experiment with ELK4, 1.25 fold enrichment (6-mer frequency, TF over GST control). In addition, the binding signal in the experiment with ETV2 was 1.04 fold enrichment (6-mer frequency, TF over GST control); in the experiment with ELF3, 1.22 fold enrichment (6-mer frequency, TF over GST control); with CRX, 1.25 fold enrichment (6-mer frequency, TF over GST control); in the experiment with ETV1, 1.09 fold enrichment (6-mer frequency, TF over GST control).

Consider ATCTGT, for which the binding signal in the experiment with FEV is 1.22 fold enrichment (6-mer frequency, TF over GST control); with ETV5, 1.07 fold enrichment (6-mer frequency, TF over GST control); with HSF1, 1.26 fold enrichment (6-mer frequency, TF over GST control); in the experiment with SPIC, 1.19 fold enrichment (6-mer frequency, TF over GST control); with ELF4 it was 1.21 fold enrichment (6-mer frequency, TF over GST control); in the experiment with ELK4, 1.1 fold enrichment (6-mer frequency, TF over GST control). The binding signal with ETV2 is 1.19 fold enrichment (6-mer frequency, TF over GST control); with ELF3 it was 1.17 fold enrichment (6-mer frequency, TF over GST control); with CRX, 1.45 fold enrichment (6-mer frequency, TF over GST control); with ETV1, 1.26 fold enrichment (6-mer frequency, TF over GST control).

For the sequence CATCGA, the binding signal in the experiment with FEV was 1.05 fold enrichment (6-mer frequency, TF over GST control); with ETV5, 1.17 fold enrichment (6-mer frequency, TF over GST control); with HSF1, 1.42 fold enrichment (6-mer frequency, TF over GST control); in the experiment with SPIC it was 1.06 fold enrichment (6-mer frequency, TF over GST control); in the experiment with ELF4, 1.12 fold enrichment (6-mer frequency, TF over GST control); with ELK4, 1.06 fold enrichment (6-mer frequency, TF over GST control). The binding signal is 1.16 fold enrichment (6-mer frequency, TF over GST control) with ETV2; 1.04 fold enrichment (6-mer frequency, TF over GST control) with ELF3; 1.05 fold enrichment (6-mer frequency, TF over GST control) with CRX; 1.05 fold enrichment (6-mer frequency, TF over GST control) with ETV1.

For the sequence ATCTCA, the binding signal in the experiment with FEV is 1.16 fold enrichment (6-mer frequency, TF over GST control); with ETV5, 1.18 fold enrichment (6-mer frequency, TF over GST control); with HSF1 it was 1.19 fold enrichment (6-mer frequency, TF over GST control); with SPIC, 1.14 fold enrichment (6-mer frequency, TF over GST control); with ELF4, 1.18 fold enrichment (6-mer frequency, TF over GST control); with ELK4, 1.14 fold enrichment (6-mer frequency, TF over GST control). The binding signal was 1.23 fold enrichment (6-mer frequency, TF over GST control) in the experiment with ETV2; 1.22 fold enrichment (6-mer frequency, TF over GST control) in the experiment with ELF3; 1.51 fold enrichment (6-mer frequency, TF over GST control) with CRX; 1.16 fold enrichment (6-mer frequency, TF over GST control) in the experiment with ETV1.

On to CTTTTA, for which the binding signal is 1.36 fold enrichment (6-mer frequency, TF over GST control) with FEV; 1.29 fold enrichment (6-mer frequency, TF over GST control) in the experiment with ETV5; 1.3 fold enrichment (6-mer frequency, TF over GST control) with HSF1; 1.49 fold enrichment (6-mer frequency, TF over GST control) with SPIC; 1.43 fold enrichment (6-mer frequency, TF over GST control) in the experiment with ELF4; 1.21 fold enrichment (6-mer frequency, TF over GST control) with ELK4. The binding signal in the experiment with ETV2 is 1.28 fold enrichment (6-mer frequency, TF over GST control); with ELF3, 1.34 fold enrichment (6-mer frequency, TF over GST control); in the experiment with CRX, 1.61 fold enrichment (6-mer frequency, TF over GST control); with ETV1, 1.41 fold enrichment (6-mer frequency, TF over GST control).

For the sequence CTATAA, the binding signal in the experiment with FEV is 1.16 fold enrichment (6-mer frequency, TF over GST control); with ETV5 it was 1.23 fold enrichment (6-mer frequency, TF over GST control); with HSF1 it was 1.51 fold enrichment (6-mer frequency, TF over GST control); in the experiment with SPIC, 1.35 fold enrichment (6-mer frequency, TF over GST control); with ELF4, 1.26 fold enrichment (6-mer frequency, TF over GST control); in the experiment with ELK4, 1.36 fold enrichment (6-mer frequency, TF over GST control). In addition, the binding signal with ETV2 was 1.15 fold enrichment (6-mer frequency, TF over GST control); with ELF3, 1.25 fold enrichment (6-mer frequency, TF over GST control); with CRX, 1.83 fold enrichment (6-mer frequency, TF over GST control); with ETV1 it was 1.2 fold enrichment (6-mer frequency, TF over GST control).

Regarding ACTCTA, the binding signal in the experiment with FEV is 1.45 fold enrichment (6-mer frequency, TF over GST control); in the experiment with ETV5, 1.48 fold enrichment (6-mer frequency, TF over GST control); with HSF1, 1.63 fold enrichment (6-mer frequency, TF over GST control); with SPIC it was 1.63 fold enrichment (6-mer frequency, TF over GST control); with ELF4 it was 1.41 fold enrichment (6-mer frequency, TF over GST control); in the experiment with ELK4, 1.43 fold enrichment (6-mer frequency, TF over GST control). In addition, the binding signal was 1.41 fold enrichment (6-mer frequency, TF over GST control) with ETV2; 1.36 fold enrichment (6-mer frequency, TF over GST control) with ELF3; 1.52 fold enrichment (6-mer frequency, TF over GST control) with CRX; 1.42 fold enrichment (6-mer frequency, TF over GST control) in the experiment with ETV1.
